Screening results from PubChem.
Most compounds without a hit are left out; they make up all but 28% or so of the library.
CYP2C9 activ: increases human cytochrome P450 2C9 activity. P11712. recombinant CYP2C9, luciferin-H conversion, luminescence; active compounds read high; factor 1 = untreated enzyme, 0 = blocked. activation factor at 5 µM. 96,000 compounds, 1.4% hits. AID 1024;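 active = activation factor of 2 or more for CYP2C9 at a 5 µM dose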;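 also: 0 = sulfaphenazole-blocked wells and 1 = vehicle-only wells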
CYP2C19 act: activators of human cytochrome P450 2C19 | P33261 | recombinant CYP2C19, luciferin-H EGE luminescence; active compounds read high; 0 = fully inhibited enzyme, 1 = untreated enzyme | activation factor at 5 µM | 96,000 tested, under 10 active | AID 1025;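 active = activation factor of at least 2 at 5 µM in the primary screen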;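 also: 0 = wells with 2.5 mM tranylcypromine and 1 = vehicle-only wells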
CYP2C9 inhib: human CYP2C9 inhibition; P11712; inhibition, % at 5 µM; 96,000 compounds, 20% hits; CYP2C9 Supersomes, luciferin-H conversion, luminescence; AID 777;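 active = blocking of liver enzyme CYP2C9 beyond about 50% at 5 µM, limit read from the data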
CYP2C19 inh: human CYP2C19 inhibition. CYP2C19 Supersomes, luciferin-H EGE luminescence, 30 min. P33261. inhibition, % at 5 µM. 96,000 compounds, 21% hits;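 active = CYP2C19 inhibition above a set limit at 5 µM in the primary screen, cut at about 50% in these data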;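 also: plate controls were negative control wells for no effect and 2.5 mM tranylcypromine positive control for full effect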
PLK1 inh: inhibitors of human PLK1 kinase; P53350; 97,000 compounds, 0.53% hits; AID 619; recombinant PLK1 kinase, TR-FRET peptide phosphorylation; inhibition, % at 10 µM;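 active = inhibition of 50% or more in the single-concentration screen; inactive = inhibition below 50%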;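 also: 0% = DMSO max control and 100% = H-89 dihydrochloride min control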
Target sequence (P53350 whole entry, looked up): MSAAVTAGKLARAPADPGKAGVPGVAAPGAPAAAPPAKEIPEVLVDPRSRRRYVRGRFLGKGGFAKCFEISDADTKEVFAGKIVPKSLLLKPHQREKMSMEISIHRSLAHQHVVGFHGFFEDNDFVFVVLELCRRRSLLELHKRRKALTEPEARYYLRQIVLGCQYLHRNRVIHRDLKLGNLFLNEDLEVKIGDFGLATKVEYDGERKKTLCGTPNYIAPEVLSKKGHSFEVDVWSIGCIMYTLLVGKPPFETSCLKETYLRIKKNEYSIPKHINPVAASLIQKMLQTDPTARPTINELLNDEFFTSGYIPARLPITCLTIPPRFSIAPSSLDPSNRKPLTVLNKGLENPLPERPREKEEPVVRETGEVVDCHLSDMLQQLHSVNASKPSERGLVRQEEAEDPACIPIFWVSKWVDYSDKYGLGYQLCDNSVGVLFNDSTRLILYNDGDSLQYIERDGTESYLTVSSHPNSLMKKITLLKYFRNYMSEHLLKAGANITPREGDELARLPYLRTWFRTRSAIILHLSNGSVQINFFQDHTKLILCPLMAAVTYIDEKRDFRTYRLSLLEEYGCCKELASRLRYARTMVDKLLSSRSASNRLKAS
Plk1 PBD FP: blocks phosphopeptide binding to human Plk1 polo box domain; inhibition, %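 (tested at about 20 µM)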; 97,000 compounds, 0.13% hits; Plk1 PBD phosphopeptide binding, fluorescence polarization; P53350; in the data active = inhibition above about 34%, passing the limit was not always enough
Starred values were filed as active, the others as inactive; nt = no result given.

SMILES	CYP2C9 activ	CYP2C19 act	CYP2C9 inhib	CYP2C19 inh	PLK1 inh	Plk1 PBD FP
Cc1ccc(CSc2nc3c(c(N(C)C)n2)CCCC3)cc1	0.4	0.1	56*	93*	-8	-6
FC(F)(F)c1nnc2sc(-c3cccs3)nn12	1	1	2	4	-9	7
Cc1ccccc1CNC(=O)c1ccc(CSCc2ccccc2)cc1	0.9	1	6	-1	0	-17
Cc1ccc(C(N)=O)cc1S(=O)(=O)Nc1cccc(C)c1C	0.7	0	35	99*	-12	9
CC(=O)Nc1ccc(S(=O)(=O)NNC(=O)c2ccc(C)cc2)cc1	0.6	0.5	41	53*	-11	3
O=C(CSc1nnc2ccccn12)Nc1ccccc1C(=O)NC1CC1	1	1.1	3	-5	1	18
CCC(C(=O)NC(C)(C)C)N(C(=O)Cn1nnc(-c2cccs2)n1)c1cnc2ccccc2c1 (stereo not given)	0.4	0.8	65*	18	-3	15
CC(CCc1ccccc1)NC(=O)c1ccccc1 (stereo not given)	0.1	0.3	91*	66*	-11	22
CC(=O)N1N=C(c2ccc(C)cc2)OC1c1ccc(C(C)C)cc1 (stereo not given)	0.9	0.8	10	23	-14	-13
CCOC(=O)N1CCN(C(=O)c2cc(-c3ccc(OCC)cc3)nc3ccccc23)CC1	0.2	0.8	76*	16	-11	6
Fc1ccc(-c2cc(C(F)(F)F)nc(N3CCCCC3)n2)cc1	1.2	1.2	-23	-19	-9	14
CCCCCC(=O)NC(=S)Nc1ccccc1C(=O)OC	0.9	0.7	12	28	-6	-6
O=C(NCc1cccnc1)C1c2ccccc2C(=O)N1C1CCCC1 (stereo not given)	0.7	0.3	32	75*	nt	nt
Cc1cc(C)nc(SCC(=O)c2cc3ccccc3oc2=O)n1	0.7	0.4	27	58*	-12	-15
Cc1c(C#N)c(N=CN(C)C)c(C(=O)c2ccccc2)n1-c1ccc(Br)cc1	0.4	0.3	61*	73*	-1	-21
O=[N+]([O-])c1cc(Cl)ccc1Sc1cccc2cccnc12	1	0.8	2	25	1	-9
O=C1OC(N2CCN(C(=O)C3CCCO3)CC2)c2ccccc21 (stereo not given)	1.1	1.1	-10	-12	-6	16
O=C1c2ccccc2C(=O)N1OCc1ccccc1	1.1	0.4	-14	56*	-8	14
Cc1[nH]n(-c2ccccc2)c(=O)c1-c1cccc(Cl)c1	0.3	0.8	71*	20	-13	11
COc1ccc(CCNc2nc(-c3sc(N)nc3C)cs2)cc1OC	0.6	0.6	40	36	-7	1
O=S(=O)(NCCc1csc(-c2cccnc2)n1)c1ccc(Cl)s1	0.2	0.2	83*	80*	2	-19
Cc1sc2ncnc(NCc3ccco3)c2c1C	0.4	0.2	61*	78*	36	9
Cc1ccc2[nH]c3c(=O)n(CCCN4CCN(C)CC4)cnc3c2c1	1	1	1	2	nt	nt
CCOc1ccc(Cl)cc1S(=O)(=O)n1cnc2cc(C)c(C)cc21	0.4	0.1	58*	91*	-7	-16
Cc1ccc(NC(=O)Nc2cccs2)c(Cl)c1	0.8	0.8	15	19	-3	12
SMILES	CYP2C9 activ	CYP2C19 act	CYP2C9 inhib	CYP2C19 inh	PLK1 inh	Plk1 PBD FP
CCOC(=O)N1CCN(C(=O)c2ccc(OCC)c(OCC)c2)CC1	nt	nt	nt	nt	-7	-22
Brc1ccc(C2=CC(c3cccs3)n3ncnc3N2)cc1 (stereo not given)	0.6	0.7	42	35	19	-123
N/C(=N\OC(=O)C1CCCCC1)c1cccnc1	1	0.9	-2	7	-15	-28
Cc1c(NC(=O)C(C)Sc2ccc3ccccc3n2)c(=O)n(-c2ccccc2)n1C (stereo not given)	0.9	0.8	9	23	-4	-15
CCCCOc1ccc(C2(C(=O)O)CCCC2)cc1	0.6	0.5	39	48	-11	-31
Cc1ccccc1-n1nnnc1SCC(=O)Nc1ccc(S(=O)(=O)N2CCCC2)cc1	1	1.2	-2	-18	27	1
COc1ccc(S(=O)(=O)Oc2ccc3c(c2)O/C(=C\c2cccnc2)C3=O)cc1	0.1	0.3	92*	75*	-10	-19
Cc1ccc(CCNC(=O)C2CCC(=O)N2Cc2cccnc2)cc1 (stereo not given)	0.6	0.4	40	59*	nt	nt
O=C(Nc1cccc2nsnc12)C1CC(=O)N(c2ccccc2)C1 (stereo not given)	0.3	0.2	74*	82*	12	-17
COc1ccc(NC(=O)CSc2nnc(C3CC3)n2N)cc1	0.9	0.9	8	6	-5	-11
Cc1ccc(-n2c(Cc3cccs3)nnc2SCC(=O)Nc2ccc(F)c(F)c2)cc1	0.9	1.1	14	-13	17	-9
CCn1c(SCC(=O)N2CCc3ccccc32)nnc1-c1c[nH]c2ccccc12	1	0.9	5	7	-4	-10
O=C(O)c1ccc(CS(=O)(=O)c2cccc(C(F)(F)F)c2)o1	nt	nt	nt	nt	-14	11
COCCCNC(=O)C(=O)NCCCOC(C)C	1	0.6	-4	41	-10	9
Cc1occc1C(=O)NCc1cccc(CNC(=O)c2ccoc2C)c1	0.9	0.9	10	10	-7	-28
O=C(c1ccccc1F)N1CCN(S(=O)(=O)c2ccc3c(c2)OCCO3)CC1	0.5	0.1	49	93*	-6	0
CCc1c(C)sc(NC(=O)c2ccco2)c1C(=O)N1CCCCC1	0.9	1	7	2	-3	-19
Cc1nn(Cc2ccccc2Cl)c2sc(C(=O)NCCCn3ccnc3)cc12	0	0.1	100*	90*	-10	-28
CC(C)CNC(=O)CSc1ccc(Cl)cc1	0.7	0.6	32	40	-1	-19
COc1ccc(-c2ccc(-c3noc(-c4ccccc4F)n3)c(OC)n2)cc1	0.9	1	8	1	-112	12
COc1ccc(S(=O)(=O)N2CCN(Cc3ccc(Cl)cc3)CC2)cc1	1.1	0.4	-10	63*	-13	14
O=C(Nc1nnc(SCc2ccc(Cl)cc2)s1)C1CCCO1 (stereo not given)	0.3	0.5	73*	49	-15	-8
N#CC1=C(N)Oc2n[nH]c(-c3ccc(F)cc3)c2C1c1cccnc1 (stereo not given)	0.5	0.3	55*	70*	-6	-24
COCCN(C(=O)COc1ccc(Cl)cc1)c1nnc(-c2cccnc2)s1	nt	nt	nt	nt	-25	-12
O=C(c1ccccc1F)N(Cc1ccc2c(c1)OCO2)Cc1cc2cc3c(cc2n2nnnc12)OCO3	0.5	0.2	50*	78*	-6	-29
COCCNC(=O)C1CCC(Cn2c(=S)[nH]c3ccccc3c2=O)CC1 (stereo not given)	0.4	0.5	61*	53*	-9	-16
CN(C)S(=O)(=O)c1cccc(C(=O)Nc2ccccc2Cl)c1	0.6	0.8	40	16	7	12
O=[N+]([O-])c1ccc(S(=O)(=O)N2CCN(Cc3c[nH]c4ccccc34)CC2)cc1	0.8	0.9	15	14	-2	6
